# Results reported in PubChem BioAssay (NCI).
# Compounds without any hit were thinned out: in the full panel of roughly 79,000, 15% have a hit. A number with no mark means an inactive call. Calls of active or inactive are those of the source. Rule as the data show it: active = growth inhibition above about 70%; inactive = the rest.
# Experiments:
# [1] = NCI Yeast Anticancer Drug Screen. Data for the rad50 strain (AID 155);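 also: 0% = growth of vehicle-only cultures of the same strain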; settings: S. cerevisiae rad50 strain growth inhibition; at 50.0 µM; stronger effect = higher value
# Outline: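 Inhibition values express reduced yeast growth in compound-treated cultures relative to vehicle-treated controls.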
# [2] = NCI Yeast Anticancer Drug Screen. Data for the mec2-1 strain (AID 157); settings: S. cerevisiae mec2-1 strain, at 50.0 µM, stronger effect = higher value
# Outline: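 Compounds were applied to mec2-1 yeast cells. Their growth was then compared with that of vehicle-treated cultures to give growth inhibition.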
# [3] = NCI Yeast Anticancer Drug Screen. Data for the sgs1 mgt1 strain (AID 161);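 also: 0% = growth of cultures given vehicle only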; settings: S. cerevisiae sgs1 mgt1 strain, at 50.0 µM, stronger effect = higher value
# Outline: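 Percent growth inhibition was derived by comparing compound-exposed mutant yeast with vehicle-exposed cultures. The strain carries alterations in DNA damage repair.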
# [4] = NCI Yeast Anticancer Drug Screen. Data for the cln2 rad14 strain (AID 165);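 also: 0% = growth equal to vehicle treated cultures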; settings: S. cerevisiae cln2 rad14 strain, at 50.0 µM, stronger effect = higher value
# Outline: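 Strain: cln2 rad14 yeast, altered in cell cycle control and DNA damage repair. Read-out: growth inhibition vs vehicle.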
# [5] = NCI Yeast Anticancer Drug Screen. Data for the bub3 strain (AID 167); settings: S. cerevisiae bub3 mutant strain, at 50.0 µM, stronger effect = higher value
# Outline: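 Steps: expose the mutant yeast strain to compound; grow alongside vehicle-treated cultures; measure growth; express inhibition against the vehicle cultures.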
# [6] = NCI Yeast Anticancer Drug Screen. Data for the mlh1 rad18 strain (AID 175); settings: S. cerevisiae mlh1 rad18 strain growth inhibition; at 50.0 µM; stronger effect = higher value
# Outline: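 A repair-deficient yeast strain is exposed to test compound, and growth is scored relative to vehicle-treated controls.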
Structure (SMILES),growth inhibition [1],growth inhibition [2],growth inhibition [3],growth inhibition [4],growth inhibition [5],growth inhibition [6]
CC(=O)OCC1OC(n2c3c(cc(C#N)c2=S)CCCCC3)C(OC(C)=O)C(OC(C)=O)C1OC(C)=O (stereo not given),27.1%,-1.7%,3.1%,-32.9%,-0.8%,-7.1%
O=C(O)CSc1ccccc1,39.5%,18.4%,17.8%,13.3%,20.6%,0.15%
COC(=O)C1=C(C)C=C(N2CCOCC2)C(C(=O)OC)C1c1ccccc1 (stereo not given),-0.85%,-16.2%,-11.4%,-3.1%,-1.55%,9%
CC(=O)c1cccc(NC(=O)c2c(Br)c(Br)c(Br)c(Br)c2C(=O)O)c1,-7.25%,-12.6%,2.95%,0.2%,-0.25%,-3.1%
CCN(CC)C(=O)c1cncc(C(N)=O)c1,4.85%,-14.7%,28%,10.8%,12.7%,14.2%
CC1CCN(C(=O)C(c2ccccc2)c2ccccc2)CC1,27%,-7.05%,-3.1%,-18.8%,1.2%,-4.75%
COc1ccc(NS(=O)(=O)c2ccc(N=Cc3c4ccccc4nc4ccccc34)cc2)nn1,96.8% (active),95.5% (active),91.6% (active),79.9% (active),93.5% (active),90.8% (active)
Clc1ccccc1CN1COc2c(ccc3ccccc23)C1,35.5%,14.3%,32.6%,19.6%,25.5%,22.6%
N#CCCN(CCC#N)c1ccc(/C=C2/C=C(c3ccccc3)OC2=O)cc1,22.4%,-0.25%,19.1%,7.75%,-5.85%,11.3%
N#Cc1ccc(CCc2ccc(Cl)cc2)cc1,-6.85%,-17.2%,-6.9%,-41.1%,1.3%,-9.8%
Cn1ncc(=O)[nH]c1=O,-15.2%,-5.2%,-23.4%,10.1%,-9.85%,-10.3%
CCCCC(NC(=O)c1cnc2ccccc2n1)C(=O)O (stereo not given),22.2%,14%,15.3%,4.6%,22.3%,31.6%
COc1cccc[n+]1C,10.2%,3.45%,-2.15%,8.3%,5.4%,7.45%
O=C(Cl)c1ccc(Cc2ccc([N+](=O)[O-])cc2)cc1,14.8%,8.4%,11.4%,-21.9%,-17.1%,12.4%
CC12CCCCC1CC(=O)/C(=C\O)C2 (stereo not given),12.7%,15.1%,17.9%,-29.1%,-11.3%,14%
Cc1cc(Cl)cc(C)c1O,39.8%,-10.3%,6.15%,0.95%,14.9%,11.8%
COc1cccc(NC(=O)CC(=O)N2N=C(C)C(N=Nc3ccc(S(=O)(=O)c4ccc(N=NC5C(=O)N(C(=O)CC(=O)Nc6cccc(OC)c6)N=C5C)cc4)cc3)C2=O)c1 (stereo not given),27.4%,15.8%,8.9%,-16.4%,-2%,29.1%
COc1ccc(-c2c(C(C)=O)c(C)n(C3OC(CO)C(O)C(O)C3O)c(=S)c2C#N)cc1 (stereo not given),15.9%,34.2%,31.8%,34%,26.2%,49%
O=C(O)c1ccc(Br)cc1,5.1%,-6.05%,2.8%,-25.2%,9.8%,0%
C/C(=N/NS(=O)(=O)c1ccc(C)cc1)C(C)C,3.05%,1.75%,10.8%,-6.85%,3.4%,23.8%

Structure (SMILES),growth inhibition [1],growth inhibition [2],growth inhibition [3],growth inhibition [4],growth inhibition [5],growth inhibition [6]
c1cc2c3c(c1)CCC3CCC2 (stereo not given),-50.1%,-48%,-50.9%,12.8%,-35%,-4.85%
COC(OC)c1ccccc1CO,-7.6%,-28.5%,-6.1%,-41.5%,3.65%,-14.8%
N#C/C(=C\c1ccc(Cl)cc1)c1nc2ccccc2c(=O)[nH]1,12.2%,17.9%,-14.5%,5.7%,1.8%,-53.2%
Cc1oc2cc(O)ccc2c(=O)c1-c1ccccc1Br,9.85%,24.9%,17.4%,-24.6%,15.9%,27.4%
CC(=O)Nc1ccc(/C=N\N=C\c2ccc(NC(C)=O)cc2)cc1,1.95%,13.7%,28.4%,-4.6%,29.9%,28.6%
C/C(Cl)=N\OC(=O)Nc1ccc([N+](=O)[O-])cc1,34.2%,80.2% (active),85.8% (active),66.8%,87.2% (active),43.4%
O=C1c2ccccc2C(=O)c2c(Cl)ccc(O)c21,3.15%,11.2%,3.8%,0.1%,30.4%,19.9%
CCCCOC(=O)C(C)C(=O)CCC(C)CC (stereo not given),4.55%,2.6%,-1.1%,-7.05%,8.2%,3.85%
Cc1ncc(CO)c(Nc2ccccc2)n1,1.85%,5.8%,-0.25%,-25.5%,-4.8%,8.4%
CCOC(=O)CCC(C(=O)OCC)c1nc2ccccc2[nH]c1=O (stereo not given),12.6%,11.9%,12.6%,-2.75%,14.1%,14.2%
O=S(=O)(Nc1cccc(Cl)c1)c1ccc(F)cc1,-8.45%,-11.2%,-13.2%,-5.4%,-11.3%,2.5%
N#Cc1c(-c2ccco2)c2c(n(C3OC(CO)C(O)C(O)C3O)c1=S)CCCC2 (stereo not given),-12.3%,6.9%,15.7%,-7.75%,5%,14.8%
Cc1cc(Cl)ccc1NC(=O)C(=O)Cc1nc2ccc(C(=O)c3ccccc3)cc2[nH]c1=O,5.15%,-4.75%,-4.85%,22.9%,26.4%,7.15%
Cc1nc(N)[nH]c(=O)c1CCCN(c1ccccc1)S(=O)(=O)c1ccc(N)cc1,9.4%,-1.35%,-2.3%,-22.9%,-2.35%,19.6%
Clc1ccc(Cl)nc1,-8.25%,-8.25%,-8.2%,-13.7%,2.75%,5.45%
CC(C)(O)C1COC2=C1C(=O)c1ccccc1C2=O (stereo not given),11.8%,-10.2%,24.6%,12.6%,7.2%,-35.9%
C=C1C(=O)[C@@]23CC1C(O)[C@@H](OC(C)=O)[C@@H]2C1(C)C(OC(C)=O)C[C@@H](OC(C)=O)C(C)(C)[C@@H]1C[C@H]3OC(C)=O (stereo not given in full),16.1%,11.9%,14%,22.4%,2.05%,0.15%
CCCCCCCCCCCCCCCCCCCCCC(=O)O,-16.1%,-21.4%,-21.1%,-28.3%,-2.15%,-18.1%
C[N+](C)([O-])CCCNc1ccnc2cccc([N+](=O)[O-])c12,24.1%,6.6%,28.9%,8.4%,9.95%,-21.4%
O=c1c2c3c(sc2nc2n1N=CN(c1ccc(Cl)cc1)C2)CCCC3,8.7%,6%,7.7%,-5.45%,-4.7%,-32%
